LGR2 inh: inhibitors of bursicon-induced LGR2 CRE-luciferase signal, primary screen, cell-based, HEK293, CRE-luciferase reporter, bursicon stimulation; bursicon-stimulated, 4 h; inhibition, % at 9.99 µM; 380,000 tested, 0.35% active; AID 720647, 2013;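 active = drop in luminescence signal, shown as inhibition above about 50% in the replicate tests, limit read from the data, passing the limit was not always enough; inconclusive = probably only some replicates passing the limit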;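 also: agonist challenge used bursicon conditioned medium at about half maximal strength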
TWEAK-Fn14 inh: inhibitors of TWEAK-Fn14 signaling, primary screen, luciferase reporter cells, uHTS. TWEAK-stimulated Fn14 reporter cells, luciferase luminescence, 8 h. inhibition, % at 10 µM. 360,000 tested, 2% active. AID 1159606, 2016; in the data active = inhibition above about 50%
TROY signal inh: inhibitors of TROY-driven NF-kB signaling, primary screen, Q293 LMP1-TROYcd cells, NF-kB luciferase, uHTS | Q293 LMP1-TROYcd NF-kB luciferase reporter, 4 h | AID 1347056, 2019 | 360,000 tested, 0.98% active | inhibition, % at 10 µM;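 active = compounds whose plate-normalised and pattern-corrected inhibition of the luciferase reporter signal at the single screening dose is 50% or more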
HSP90 refold inh: HSP90 inhibitors, primary screen, cell lysate, luminescence | 290,000 tested, 0.91% active | inhibition, % at 5.6 µM | Heat shock protein HSP 90 (rabbit reticulocyte lysate; luciferase refolding) | AID 1789, 2009 | Rabbit reticulocyte lysate, luciferase refolding luminescence, 3 h;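 active = inhibition above the screen-wide mean plus 3 SD, computed separately per campaign, cut at about 16% in these data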;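 also: 0% = DMSO wells and 100% = 60 µM geldanamycin wells; inhibitors lower the luminescence because luciferase stays unfolded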
* marks the source's active call; other numbers are inactive results; ? = inconclusive; . = not tested or not shown. An excerpt weighted towards active compounds, which were near 2.2% of everything screened.

SMILES	LGR2 inh	TWEAK-Fn14 inh	TROY signal inh	HSP90 refold inh
C[C@@H]1CN([C@H](C)CO)C(=O)c2cc(NC(=O)Cc3cn(C)c4ccccc34)ccc2O[C@@H]1CN(C)C(=O)Nc1ccc2c(c1)OCO2	-17	.	.	.
O=C(/C=C/c1cccc(Cl)c1)c1ccc([N+](=O)[O-])o1	86*	101*	76*	.
COc1ccccc1CNc1nc(NCc2ccccc2SC)c2sccc2n1	19	90*	55*	.
COn1c(-c2ccccc2)nc2c1CCc1c-2no[n+]1[O-]	.	5	7	2
C[C@@H]1CN([C@H](C)CO)S(=O)(=O)c2ccc(C3=CCCCC3)cc2O[C@@H]1CN(C)C(=O)C1CCC1	17	.	.	.
Cc1onc(-c2c(F)cccc2Cl)c1C(=O)NCc1ccco1	.	-14	10	3
COc1ccc2c(c1OC)C(=O)OC2	.	-4	-5	-3
O=C(NCc1ccc(Cl)cc1)c1ccc(CSc2nc3ccncc3[nH]2)cc1	-6	25	19	2
CCc1nc(SCC(=O)N2CCN(c3ccccc3)CC2)c2c(=O)n(C)c(=O)n(C)c2n1	.	.	.	-2
COc1ccc2c3c(n(C)c2c1)[C@@H](CO)N(Cc1ccc(Cl)cc1)CC31CCN(C(=O)NC(C)C)CC1	-4	.	.	.
O=C(C[C@H]1CC[C@@H](NC(=O)Nc2ccc3c(c2)OCO3)[C@@H](CO)O1)NCCCN1CCOCC1	12	.	.	.
COc1ccc(C2CC(O)(c3ccccc3)Oc3cc(OC)c(OC)c(OC)c32)cc1 (stereo unspecified)	8	5	-3	.
COC(=O)c1cc(Br)c(=O)n(Cc2ccco2)c1	.	78*	.	2
C[C@@H]1CCCCO[C@@H](CN(C)C(=O)Nc2ccc(C(F)(F)F)cc2)[C@H](C)CN([C@@H](C)CO)C(=O)c2cc(NC(=O)NC3CCCCC3)ccc2O1	2	.	.	.
CN1CCN(C(=O)CCS(=O)(=O)c2cc3c(cc2Cl)NC(=O)CO3)CC1	-12	12	3	0
COc1ccc(C#Cc2cnc3c(c2)C(=O)N([C@@H](C)CO)C[C@@H](C)[C@@H](CN(C)C(C)=O)O3)cc1	7	.	.	.
O=C(C[C@@H]1CC[C@@H](NC(=O)Nc2cc(F)ccc2F)[C@@H](CO)O1)Nc1ccccc1	3	.	.	.
Cc1ccc(S(=O)(=O)Nc2ccc3c(c2)CC(=O)N([C@H](C)CO)C[C@H](C)[C@H](CN(C)C(=O)Nc2ccccc2)O3)cc1	7	.	.	.
Cc1ccc(C(=O)Nc2ccccc2C(=O)N2CCCC2)cc1[N+](=O)[O-]	-1	100*	90*	1
C[C@@H]1CN([C@H](C)CO)C(=O)c2cc(-c3cccc(C#N)c3)cnc2O[C@H]1CN(C)Cc1ccncc1	2	.	.	.
Cc1ccc(S(=O)(=O)Nc2nnc(CC(C)(C)C)s2)cc1	-8	109*	-22	4
CC1=NN(C(=O)c2c(Br)cnn2C)C(O)(C(F)(F)F)C1 (stereo unspecified)	.	72*	-4	-2
Cc1noc(C)c1S(=O)(=O)Nc1ccc2c(c1)C(=O)N([C@@H](C)CO)C[C@H](C)[C@H](CN(C)S(=O)(=O)c1ccc(F)cc1)OCCCC[C@H](C)O2	8	.	.	.
NC(=O)CC(NC(=O)c1ccc(Br)cc1)c1ccc(N2CCC(Cc3ccccc3)CC2)c([N+](=O)[O-])c1 (stereo unspecified)	24	18	-3	1
CC(=O)Nc1cc2ccccc2oc1=O	-5	-18	2	-2
SMILES	LGR2 inh	TWEAK-Fn14 inh	TROY signal inh	HSP90 refold inh
C=C1C(=O)OC2C=C(CO)C3OC3C3OC3(C)CC(OC(=O)/C(=C/C)COC(C)=O)C12 (stereo unspecified)	21	83*	3	.
O=[N+]([O-])c1cccc(S(=O)(=O)Nc2nc3ccccc3nc2Nc2cccc(S(=O)(=O)N3CCCCC3)c2)c1	34	86*	71*	3
Cc1noc(C)c1NC(=O)Nc1ccc2c(c1)C(=O)N([C@@H](C)CO)C[C@@H](C)[C@@H](CN(C)CC1CC1)OCCCC[C@@H](C)O2	-1	.	.	.
COc1ccc(/C=C/C(=O)c2ccc([N+](=O)[O-])o2)cc1OC	99*	.	.	.
COc1cccc(/C=C/c2ccc3cccc(O)c3n2)c1	-68	84*	50*	-2
CC(/C=C1\SC(=S)N(CC(=O)O)C1=O)=C\c1ccccc1	8	-2	-32	-5
Nc1cc2sc(-c3ccc(C(=O)O)cc3)nc2cc1Cl	?	29	-15	18*
O=C(Nc1cccc(O)c1)C(=O)Nc1ccccn1	78*	76*	39	37*
C[C@@H]1CN([C@@H](C)CO)C(=O)Cc2cc(NC(=O)CCN3CCOCC3)ccc2O[C@H]1CN(C)S(C)(=O)=O	-5	.	.	.
CO[C@H]1CN(C)C(=O)c2cc(NS(=O)(=O)c3ccc(C)cc3)ccc2OC[C@H](C)N(C)C[C@@H]1C	4	.	.	.
O=C(C[C@@H]1CC[C@H]2[C@@H](COC[C@H](O)CN2S(=O)(=O)c2cccc(Cl)c2)O1)Nc1ccccc1	20	.	.	.
O=C([C@@H]1[C@@H](CO)[C@@H]2Cn3c(ccc(-c4ccccc4F)c3=O)[C@H]1N2C(=O)C1CCC1)N1CCOCC1	1	.	.	.
O=c1cc(Nc2ccc3c(c2)OCCO3)[nH]c(=O)n1Cc1ccc(F)cc1	-1	69*	51*	3
C[C@@H]1CN([C@@H](C)CO)C(=O)c2cccc(NC(=O)c3cnccn3)c2O[C@H]1CN(C)S(=O)(=O)c1ccc(F)cc1	16	.	.	.
O=C1CN(S(=O)(=O)c2cc(Br)ccc2Br)CCN1	12	-7	-14	.
COc1ccc(CN(C)C[C@H]2OCCCC[C@H](C)Oc3ccc(NC(=O)C4CCCCC4)cc3C(=O)N([C@@H](C)CO)C[C@H]2C)cc1	-5	.	.	.
O=C(Oc1ccc(C(=S)N2CCC(O)CC2)cc1)c1ccc(Cl)cc1	6	-29	57*	2
COC(=O)c1c(NC(=O)C2COc3ccccc3O2)sc2c1CCN(C(C)=O)C2 (stereo unspecified)	17	55*	30	6
Cc1csc(NC(=O)c2ccc(C)c([N+](=O)[O-])c2)n1	8	68*	17	12
CCc1ccc(/C=C/c2c([N+](=O)[O-])c(=O)n(C)c(=O)n2C)cc1	40	65*	13	9
CCc1ccc(C2=NNC(=Nc3cccc(S(=O)(=O)N(C)C)c3)SC2)cc1	.	72*	28	-1
O=C(Nc1ncnc2c1C(c1ccccc1)c1c(ccc3ccccc13)O2)c1ccccc1 (stereo unspecified)	1	54*	13	.
O=C(CCCn1c(=S)[nH]c2ccccc2c1=O)N1CCN(c2cccc(Cl)c2)CC1	.	51*	52*	-3
CC(C)COc1ccc(-c2nn(-c3ccccc3)cc2/C=C2/SC(=S)N(CC(=O)O)C2=O)cc1	6	-15	88*	-5
c1ccc(CNc2nc3ccccc3n3cnnc23)cc1	-15	-10	-17	16*
